Source: PubChem BioAssay (National Center for Advancing Translational Sciences (NCATS))
TDP1 inh – TDP1 (human) enzyme inhibition | recombinant TDP1, AlphaScreen DNA substrate cleavage | AID 485290 | 350,000 compounds, 0.28% hits | Potency, µM (titrated, usually from 130 µM), for the others: at the highest dose activity change, negative = inhibition, actives largely listed as inhibitors; further: potency means the concentration at half of the fitted maximal effect; nearly all actives have a fitted effect of over 40% in size
Target sequence (Q9NUW8 whole entry, looked up): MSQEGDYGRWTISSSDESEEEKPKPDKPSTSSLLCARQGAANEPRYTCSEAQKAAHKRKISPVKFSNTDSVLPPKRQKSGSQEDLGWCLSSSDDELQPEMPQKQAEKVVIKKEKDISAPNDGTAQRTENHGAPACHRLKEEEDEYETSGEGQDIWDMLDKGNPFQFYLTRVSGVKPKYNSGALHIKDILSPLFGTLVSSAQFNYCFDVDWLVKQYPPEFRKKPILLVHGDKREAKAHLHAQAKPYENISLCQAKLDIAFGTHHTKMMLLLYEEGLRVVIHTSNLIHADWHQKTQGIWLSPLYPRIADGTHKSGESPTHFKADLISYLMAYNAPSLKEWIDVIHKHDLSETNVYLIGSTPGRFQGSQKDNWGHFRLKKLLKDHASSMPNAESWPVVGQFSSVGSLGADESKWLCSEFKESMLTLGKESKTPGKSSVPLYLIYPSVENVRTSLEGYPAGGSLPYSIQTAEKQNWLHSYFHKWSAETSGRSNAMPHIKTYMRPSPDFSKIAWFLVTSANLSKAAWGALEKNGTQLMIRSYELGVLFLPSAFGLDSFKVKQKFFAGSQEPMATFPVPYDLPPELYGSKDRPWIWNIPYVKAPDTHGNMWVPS
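Tdp1 1 nM final; 15 min RT w/ cpd; substrate 15 nM, 5 min; beads 10 ug/ml, 10 min; AlphaScreen read. Neg ctrl: no enzyme.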
IL1B secr inh – inflammasome signaling inhibition, IL-1 beta readout | activity change, % at 57.5 µM | 360,000 compounds, 4.7% hits | THP-1 LPS/ATP IL-1B secretion, AlphaLISA, 16 h; active compounds read low; in the data active means activity change below about -50%; inconclusive means mostly about -30% to -49%
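THP-1 cells pretreated 1 hr with compounds (up to 57.5 uM final), then stimulated with LPS (250 ng/mL final) plus ATP (1.25 mM final); secreted IL-1B measured by AlphaLISA after 16 hr, decreased signal indicating inhibition.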
ELG1 DNA repair – blocks ELG1-dependent DNA repair in HEK293T cells; AID 504467; Potency, µM (top dose mostly 46.1 µM), without a hit: top-dose activity change, negative = inhibition, most hits filed as inhibitors; HEK293T ELG1-luciferase reporter, luminescence, 16 h; DNA damage induced by 5-fluorouridine; 330,000 compounds, 2.3% hits; further: potency means the concentration at half of the fitted maximal effect; nearly all actives have a fitted effect of over 55% in size
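5-Fluorouridine DNA damage + compound/DMSO, 2,000 cells/well, 16 h, 37 °C/5% CO2. ONE-Glo, 30 min RT, luminescence. Readout = decrease in reporter signal.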
Giardia killer – kills Giardia lamblia. Giardia lamblia trophozoite viability. AID 540267. 340,000 compounds, 0.15% hits. activity change, % at 7.66 µM, hits read low; in the data active means activity change below about -80%; inconclusive means between about -30% and that limit;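 further: parasites exposed to compound for two days anaerobically before the ATP read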
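Viability, read as ATP luminescence: trophozoites at 100 cells/well, compound added, 48 hrs anaerobic at 37 deg C, then 15-30 min room-temperature development before reading.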
TDP1 cell noCPT – qHTS for Inhibitors of human tyrosyl-DNA phosphodiesterase 1 (TDP1): qHTS in cells in absence of CPT | 420,000 compounds, 15% hits | Potency, µM (top dose mostly 46.2 µM), for inactives: at the highest dose activity change, negative = growth inhibition, actives largely listed as inhibitors | DT40 Tdp1-/- hTDP1 cells, no CPT, ATP luminescence, 48 h; further: potency means the concentration at half of the fitted maximal effect; nearly all actives have a fitted effect of over 55% in size
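Camptothecin absent (DMSO only). Human TDP1-complemented DT40 knockout cells, 400 cells/well, 37 °C for minimum 48 hr; ATP measured via CellTiter-Glo, 30 min dark incubation, luminescence.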
TDP1 cell CPT – growth inhibition of DT40 Tdp1-/-;hTDP1 cells with camptothecin (screen for TDP1 inhibitors); chicken DT40 Tdp1-/-;hTDP1 cells + 20 nM CPT, ATP luminescence, 48 h; Potency, µM (series often up to 46.2 µM), inactives show at the highest dose activity change, negative = growth inhibition, hits mostly inhibitors; 420,000 compounds, 12% hits; AID 686979; further: potency means the concentration at half of the fitted maximal effect; nearly all actives have a fitted effect of over 55% in size
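Cell growth measured by CellTiter-Glo luminescence after a minimum 48 h, 37 C compound exposure with 20 nM CPT in Tdp1-knockout DT40 cells stably expressing hTDP1, seeded 400/well; qHTS titration format.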
* hit, by the source's call; ? = inconclusive; . = no result shown; [ ] = remark or other dose. Rows were chosen to be rich in hits. Some 19% of all compounds tested hit in one or more screens of this group. Unless noted, the call rests on the fitted dose curve; in most records, active means well fitted curve in the direction sought with a large enough effect; inconclusive means small, poorly fitted or top-dose-only effect, or another doubt; inactive means no such curve, though single readings can be large; an effect the other way counts as inactive or inconclusive. On the % scale 0 is the no-effect control and ±100 the full control effect.

SMILES	TDP1 inh	IL1B secr inh	ELG1 DNA repair	Giardia killer	TDP1 cell noCPT	TDP1 cell CPT
CC(=Nc1ccccc1)C1=C(O)C(Cc2ccc(O)cc2)NC1=O (stereo not given)	.	31.2	.	-8.6	0.0082µM*	0.0184µM*
OCC1OC(c2ccc3c(c2)OCO3)C=CC1Oc1ccc(C2CCCC2)cc1 (stereo not given)	9.0%[21 µM]	.	.	.	.	.
CCCn1c(=S)[nH]c2cc(C(=O)N3CCCC(C(=O)OCC)C3)ccc2c1=O (stereo not given)	8.6%	-15.5	-29.1%	31.6	20.6µM*	14.6µM*
CCOc1ccc(N2C(=O)/C(=C\c3ccccc3OC)S(=O)(=O)C2c2cccc([N+](=O)[O-])c2)cc1 (stereo not given)	2.7%	-6.9	7.9%	-1.7	16.4µM*	14.6µM*
COc1cc(NC(=O)c2ccc(C)cc2)c(OC)cc1NC(=O)CN1CCCCC1	5.5%	?	?	8.5	29.1µM*	20.6µM*
O=C(N/N=C/c1cn(-c2ccccc2)nc1-c1cc2ccccc2o1)c1cccnc1	-2.8%	-222.3*	?	-0.8	5.17µM*	3.26µM*
COc1ccc(Cl)cc1NC(=O)CN(C)CC(=O)NC(C)c1ccccc1 (stereo not given)	2.6%	0.0	?	-19.4	-14.3%	?
CCS(=O)(=O)Nc1cccc(C(=O)CC2(O)C(=O)Nc3ccccc32)c1 (stereo not given)	1.9%	-14.0	-0.5%	11.8	-25.9%	-10.3%
Cc1ccc2nc3c(c(Nc4ccc5c(c4)OCCO5)c2c1)CCC3	11.3%	-92.2*	-20.6%	-0.4	18.4µM*	16.4µM*
O=C1CC/C=C\C[C@@H](CC(=O)N(CCO)Cc2ccccc2)C(=O)N[C@H](Cc2ccccc2)CO1	0.5%	-2.4	?	-25.5	?	-26.1%
COc1cc(C(O)c2nc(-c3cccc(C(C)C)c3)cs2)ccc1F (stereo not given)	.	15.9	.	.	18.4µM*	?
O=C(c1cc2ccccc2o1)N1CCN(S(=O)(=O)c2ccc(F)c(F)c2F)CC1	-1.6%	-3.8	24.8%	5.4	1.2%	-6.0%
CC(C)N(Cc1nc(-c2ccccc2)no1)C(=O)c1ccc(Cl)cc1	5.2%	-16.9	-12.0%	-6.6	18.4µM*	18.4µM*
Cc1ccc(-c2nc(CSCC(=O)N3CCCC3)c(C)o2)cc1	-1.0%	9.1	25.0%	7.6	-38.2%	-45.5%
COc1ccc(Cn2c(=O)n(-c3ccc(F)c(Cl)c3)c(=O)c3c2c2cc(OC)ccc2n3C)cc1	5.6%	.	.	.	?	-7.3%
COc1ccc(CCNc2ncnc3c2cnn3-c2ccc(C)c(Cl)c2)cc1	2.6%	.	.	.	?	20.6µM*
O=C(NCC1(c2ccccc2)CCCC1)c1cccc(Br)c1	-7.8%	-2.5	-13.0%	-29.1	13µM*	14.6µM*
COC(=O)N1C(=O)[C@](CC(C)C)(c2ccccc2)N1C(=O)OC	.	.	?	-4.6	16.4µM*	20.6µM*
CSc1ccccc1NC(=O)CN(C)C(=O)C(C)SCc1nc2sc(C)c(C)c2c(=O)[nH]1 (stereo not given)	.	-3.2	.	-6.4	?	-21.0%
Cc1ccc(NC(=O)CCNC(=O)c2ccccc2Cl)cc1S(=O)(=O)N1CCOCC1	-0.4%	-21.0	?	-13.1	-3.4%	-8.0%
Cc1nc2nc(CNC(=O)OC(C)(C)C)nn2c(C)c1CCC(=O)Nc1ccc2c(c1)OCO2	5.2%	-1.6	28.5%	-8.7	0.0%	-5.5%
Fc1ccc(CCNC(=S)Nc2ccc(F)c(Cl)c2)cc1	-1.2%	-82.9*	?	2.1	?	18.4µM*
O=C(CCc1ccccc1)NCc1ccncc1	.	4.2	12.7%	-24.3	9.0%	-12.2%
Cc1cc(C)cc(C(=O)Nc2cccc(-c3nc4ncccc4o3)c2C)c1	2.1%	.	.	.	-15.2%	0.6%
CC(=O)Nc1cccc(C(=O)/C=C/c2ccc[nH]2)c1	0.0%	-22.6	?	1.4	?	?
SMILES	TDP1 inh	IL1B secr inh	ELG1 DNA repair	Giardia killer	TDP1 cell noCPT	TDP1 cell CPT
O=C(Nc1ccc(-c2nc3ccc(NC(=O)c4cccs4)cc3[nH]2)cc1)c1cccs1	-8.8%	-22.8	?	13.2	1.64µM*	1.64µM*
COc1ccc(S(=O)(=O)N2CCN(Cc3ccc4c(c3)OCO4)CC2)cc1OC	0.9%	.	.	.	-29.3%	-4.5%
CCCCCCC1=Cc2cc(OC)c(OC)cc2C(C(C(C)=O)C(=O)OC)O1 (stereo not given)	4.8%[21 µM]	.	.	.	.	.
CCc1c(C)nc2ncnn2c1N1CCCC(C(=O)Nc2ccc(NC(C)=O)cc2)C1 (stereo not given)	-1.9%	-10.3	1.8%	-4.6	5.6%	5.8%
CCCNc1c(NS(=O)(=O)c2cccs2)c(=O)oc2ccccc12	1.2%	19.7	0.4%	-13.3	9.1%	-4.3%
COc1ccc(/C=N/NC(=O)c2cccnc2)cc1CN1CCOCC1	.	48.7	-1.5%	0.0	-2.5%	10.9%
COC(=O)c1ccccc1NC(=O)C1=CC(c2ccc3c(c2)OCO3)=NS(=O)(=O)N1C	11.4%	.	.	.	-5.3%	2.3%
COc1ccc(-c2nc3scc(CCNC(=O)Cc4ccc(F)cc4)n3n2)cc1	2.7%	.	.	.	25.9µM*	?
Fc1ccc(F)c(CNc2ncnc3cc(Cl)ccc23)c1	.	?	-23.8%	5.0	14.6µM*	14.6µM*
COC(=O)c1cc(S(=O)(=O)NCC2CCN(Cc3cccc(Cl)c3)CC2)c[nH]1	1.5%	-7.1	2.8%	-14.5	?	0.0%
CCNc1nc(SCCOc2ccc(Br)cc2)nc(N(C)C)n1	.	5.5	?	0.2	14.6µM*	?
O=C(NCCN1CCN(c2ccccc2)CC1)c1cccc(Br)c1	4.8%	-28.7	?	-2.4	14.1µM*	?
NC(CSC(c1ccccc1)(c1ccccc1)c1ccc2c(c1)OCO2)C(=O)O (stereo not given)	.	17.8	.	.	7.31µM*	?
COc1cccc(C(=O)NCCS(=O)(=O)NCCc2ccccc2)c1	-4.3%[0.505 µM]	-13.7	?	-9.2	?	-3.8%
O=C(CN1N=C(c2ccccc2)CCC1=O)NCc1ccc(F)cc1Cl	0.0%	.	.	.	?	-28.3%
CCCCc1ccc(NC(=O)N2CCN(c3cc(C)nc4ccccc34)CC2)c(C)c1	.	-66.9*	?	-11.7	?	?
